The record followed here is PubChem BioAssay AID1508600 (Functional Genomics Laboratory (NCATS/FGL), 2020).

Hit rate of the full screen: of about 53,000 sequences, about 3,700 (7%) were called active. Only a selection was taken, and actives are over-represented in it overall. A number with no mark means an inactive call.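 How the source made its calls: active means gene knockdowns whose robust z-score for IL-1 alpha signal is at least 2 or at most -2, so actives lie on both sides; inactive means the rest.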

The nature of this experiment: Components of the Cytosolic LPS Sensing Pathway: Gene Identification via Genome-wide siRNA Screen.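 Further: robust z of the log signal after scaling to non-targeting control siRNA wells of the plate.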 Particulars: RAW264.7 macrophages, IL-1a HTRF, actives lie on both sides, screened at 100 nM (by protocol), cells primed 5 h with Pam3CSK4 first. The method, boiled down:
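Mouse macrophage line RAW264.7 is transfected with siRNA (100 nM final), grown 48h, primed with TLR ligand Pam3CSK4 5 h and given intracellular LipidA 24 h. IL-1a in supernatant is read by HTRF and viability by luminescence.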
In general terms: In TR-FRET formats the signal depends on donor and acceptor labels being close together.
Take GCAGGUGAAGAGUGAUUUUTT against Il10: the z-score is 0.318.

In the case of GGAGGUAAAAGAUGAGAAATT against Plekho1, the z-score is 1.57.

As to CGAAGUCUGAAACACAUGUTT against A730018C14Rik, the z-score is 4.13 (active).

With GGAAAUGCUGCCAUUGUUATT against Aldh3a2, the z-score was 0.333.

On to GGAGUCUUGGCCCUUUAAUTT against Zcchc12, for which the z-score is -1.09.

For the sequence GGGAGAACAGCGACAAACATT against Cbfb, the z-score is 1.82.

Turning to GCAAAACUGUGUCAGUAUCTT against Slco5a1, the z-score was 0.901.

For the sequence GGAAAUCGUGCGUGGCUACTT against Phpt1, the z-score was 1.57.

As for GGAUUUCUGUGGAGAUGGGTT against Cchcr1, the z-score was 0.444.

GGCUAUUUUGCUGUACCUCTT against Gbgt1: the z-score was 0.589.

Consider CCACUACAAUGUAGCGACGTT against C1qtnf9, for which the z-score was -2.24 (active).

Take GCGCAUGAGUGCAAGGAUUTT against Prdm16: the z-score is 0.265.

Consider GGAUGUGGCUGCUUUGAAGTT against Mettl27, for which the z-score is -1.38.

On to GGAUCCUGAAAUCAAAACUTT against Mbl1, for which the z-score was -0.316.

On to GGGAACCUUACUGUGUUAUTT against Gpr85, for which the z-score is 0.477.

For the sequence GCCGUCUUGUGUGUAUCAATT against Olfr1342, the z-score was -0.186.

In the case of GCACCUCUACACUUUAGAUTT against Rack1, the z-score was -0.0792.

Take GGAUGGCUACCGAAAAAAUTT against Eif3c: the z-score was 0.967.

As to GCAGCGAGGUUAUCAGUAATT against Sox8, the z-score is -0.554.

As for GGCUUAGGUGUCCGAGAAATT against Wfdc2, the z-score is -1.01.

For the sequence GGUCGUCUUUUAAGAGUUUTT against Ccdc71l, the z-score is 3.03 (active).

Turning to GCAUGUAGACUACAACGUGTT against Myoz1, the z-score is -1.27.

Consider GGAUAGCAUGCUUCCUGAGTT against Rhbdf2, for which the z-score was -2.19 (active).

As to GGAAAAAGCUGUGAUACUUTT against Hspbap1, the z-score is -0.895.

For GCCAGAGUUUAUUAACUGCTT against Stxbp6, the z-score was -0.809.

For GGAUAUCUUCAUAUUGGUGTT against Ces1f, the z-score is 4 (active).

As for GGUCUUUCUUCGAGGAGUCTT against Ccdc33, the z-score is -1.03.

For the sequence GGUGGAGAGAAAGAGAAAATT against Mcm8, the z-score is 0.767.

In the case of CCAGUGGUCAUUCUUGUCUTT against Olfr1076, the z-score was 0.314.

For the sequence CCGCUUGCUCAUUGUAUCATT against Ruvbl2, the z-score was -0.976.
